Screening results from PubChem BioAssay.
Shn3 3UTR inh: Schnurri-3 reporter inhibition in Clone20 osteoblasts; inhibition, % at 12.5 µM; Clone20 osteoblast Shn3 3'UTR firefly luciferase, 24 h; AID 588674; 0.52% of 360,000 active;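 active = mean inhibition of at least 75% with every replicate also reaching 75%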
Mdm2-MdmX inh: disrupts the human Mdm2-MdmX interaction; 3% of 330,000 active; SaOS-2 split-luciferase Mdm2/MdmX complementation, luminescence; inhibition, % at 8 µM; O15151+Q00987;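 active = inhibition of at least 50% at 8 µM in the primary screen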
Jurkat NFkB inh: lowers PMA/ionomycin-induced NF-kB signal in Jurkat cells | inhibition, % at 4 µM | PMA/ionomycin-induced NF-kB luciferase reporter, luminescence | 0.53% of 330,000 active | AID 435003; in the data active = inhibition above about 50%
697 NFkB inh: lowers PMA/ionomycin-induced NF-kB signal in 697 B cells; 697 B-cell NF-kB luciferase reporter, 16 h; inhibition, % at 4 µM; 0.33% of 330,000 active; AID 435022; in the data active = inhibition above about 35%
Gli-Sufu block: blocks Gli-Sufu signaling in a luciferase reporter | 0.74% of 340,000 active | Sufu-KO-LIGHT fibroblasts, Gli luciferase reporter luminescence | inhibition, % at 5 µM;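 active = inhibition above about 55%, limit read from the data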
Jurkat NFkB conf: inhibitors of the PMA/ionomycin-induced NF-kB reporter in Jurkat cells, retest | shares compounds with Jurkat NFkB inh | Jurkat NF-kB luciferase, 16 h | inhibition, % at 4 µM | 27% of 2,700 active;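 active = inhibition reaching about 45% at 4 µM in either replicate, limit read from the data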
697 NFkB conf: inhibitors of the PMA/ionomycin-induced NF-kB reporter in 697 B cells, retest | shares compounds with 697 NFkB inh | 697 B-cell NF-kB luciferase, 16 h | inhibition, % at 4 µM | 35% of 2,000 active | AID 449746; in the data active = inhibition mostly above about 28%, no sharp cut-off; inactive = mostly below about 22%
Large screens that a line does not name were inactive (follow-up assays come after a bar, where shown). Most compounds without a hit are left out; they make up all but 3.8% or so of the library.

Cc1ccc2c(c1)Sc1c(ccc3ccccc13)N2	none (no result: Shn3 3UTR inh) | Jurkat NFkB conf inactive
CC(=O)c1ccccc1C(=O)N1CCCC(CNC(=O)c2ccc(F)cc2)C1 (centres undefined)	none (no result: Mdm2-MdmX inh, Jurkat NFkB inh, 697 NFkB inh, Gli-Sufu block)
c1ccc(-c2cnc(-c3ccccc3)nc2)cc1	none | 697 NFkB conf inactive
CC1CCc2nc(NC(=O)Cc3cccs3)sc2C1 (centres undefined)	none
O=C(C[C@H]1C[C@@H]2c3cc(NS(=O)(=O)c4ccccc4)ccc3O[C@@H]2[C@H](CO)O1)N1CCOCC1	none (no result: Mdm2-MdmX inh, Jurkat NFkB inh, 697 NFkB inh, Gli-Sufu block)
COc1ccc(NC(=O)c2cccc(-n3c(C)ccc3C)c2)c(OC)c1	none
Cc1cccc(OCC(=O)Nc2nccs2)c1C	none | Jurkat NFkB conf inactive
O=C(Nc1cc(Cl)ccc1N1CCCC1)C1=COCCO1	none
Cc1ccc(C(=O)Nc2ccc3nc(C)sc3c2)s1	none
COC(=O)c1c(NC(=O)c2ccc(C(=O)c3ccccc3)cc2)sc2c1CC(C)(C)NC2(C)C	none (no result: Mdm2-MdmX inh, Jurkat NFkB inh, 697 NFkB inh, Gli-Sufu block)
O=C(Cc1ccccc1)Nc1ccc2c(c1)OC1(CCCC1)O2	none
Cn1cc(/C=N/n2cnc3scc(-c4ccccc4)c3c2=O)c2ccccc21	Jurkat NFkB inh 63 | Jurkat NFkB conf inactive
NS(=O)(=O)c1ccc(N2N=C(c3ccccc3)CC2c2ccccc2Cl)cc1 (centres undefined)	none (no result: Jurkat NFkB inh)
CCOC(=O)c1sc2nc3c(cc2c1N)COC(C(C)C)C3 (centres undefined)	none | Jurkat NFkB conf inactive | 697 NFkB conf inactive
ON=Cc1ccnc2ccccc12	none (no result: Mdm2-MdmX inh, Jurkat NFkB inh, 697 NFkB inh, Gli-Sufu block)
COc1ccccc1C(CNC(=O)c1cccc(S(=O)(=O)Nc2ccc(F)cc2)c1)N1CCCC1 (centres undefined)	none (no result: Mdm2-MdmX inh, Jurkat NFkB inh, 697 NFkB inh)
c1ccc2sc(Sc3ncnc4sccc34)nc2c1	Jurkat NFkB inh 98, 697 NFkB inh 63 | Jurkat NFkB conf 53 | 697 NFkB conf 60
CCOC(=O)CSc1nc2cc3c(cc2cc1C#N)OCO3	none | Jurkat NFkB conf inactive
Cc1ccc(NC(=O)c2cnn(-c3ccccc3)c2C)cc1C	none | Jurkat NFkB conf inactive | 697 NFkB conf inactive
CCOC(=O)N1CCC(N2C(=O)c3ccccc3C2Nc2c(C)cccc2C)CC1 (centres undefined)	none
Cc1nc(N=C(N)N)nc2ccccc12	none
Cc1ccc2nc(NC(=O)c3ccccc3F)sc2c1	none | Jurkat NFkB conf inactive | 697 NFkB conf inactive
CN(C)c1ccc([C@@H]2[C@@H]([N+](=O)[O-])[C@H]3C=Cc4ccccc4N3[C@H]2C(=O)c2ccc(Cl)cc2)cc1	none
COc1ccc(NC(=O)Nc2nc3ccccc3s2)cc1	none
O=c1c2ccccc2cnn1-c1ccc2ccccc2c1	none | Jurkat NFkB conf inactive | 697 NFkB conf inactive
COc1ccc(NS(=O)(=O)c2cc(NC(=O)[C@@H](NC(=O)c3ccccc3)C(C)C)ccc2C)cc1	none
CCC(=O)Nc1ccc2c(c1)OCCO2	none
Cc1ccc(NC(=S)c2ccc(N(C)C)cc2)cc1	none | Jurkat NFkB conf inactive
COc1ccc([C@H]2CC(=O)C=C(c3cccc(C(C)C)c3)C2)cc1OC	none
O=C(Nc1cccnc1)c1ccc(COc2cc(Cl)ccc2Cl)o1	Jurkat NFkB inh 57 | Jurkat NFkB conf inactive
CN1C(=O)/C(=C/c2coc3ccc(O)cc3c2=O)SC1=S	none
CC(C)Nc1ncnc2c1cnn2-c1ccc(Cl)cc1	none | Jurkat NFkB conf inactive | 697 NFkB conf inactive
COc1ccc2cc3cc(C(=O)N4CCCCCC4)oc3nc2c1	none | 697 NFkB conf inactive
Nc1nonc1-n1nnc(C(=O)N/N=C/c2ccc(O)cc2)c1COc1ccc(F)cc1	none
C/C(CC(=O)NC1CCCC1)=N\NC(=O)Cc1csc(N)n1	none
CSc1cc(-c2ccccc2)n(Cc2ccccc2Cl)c(=O)c1C#N	Jurkat NFkB inh 64 | Jurkat NFkB conf inactive
CCCCN1C(=O)C(CC(=O)NCc2cccc3ccccc23)CC(C(=O)N(C)C)=C1C (centres undefined)	none (no result: Mdm2-MdmX inh, Jurkat NFkB inh, 697 NFkB inh, Gli-Sufu block)
CC(C)(C)OC(=O)NCCCCCNC(=O)c1[nH]cnc1C(=O)Nc1cc(Br)ccc1F	none (no result: Mdm2-MdmX inh, Jurkat NFkB inh, 697 NFkB inh, Gli-Sufu block)
COc1cc(C(=O)Oc2c(OC)cc(C(=S)N3CCOCC3)cc2OC)cc(OC)c1OC	none
